Anthrax LF prot – Bacillus anthracis LF protease inhibitors, primary screen, biochemical, multiplex microsphere, MLPCN library | Lethal factor (Bacillus anthracis), P15917 | multiplex microsphere protease cleavage assay | inhibition, % at 10 µM | hit rate 0.12% among 360,000 | AID 588501, 2011; also: plate controls were buffer without enzyme for full effect and enzyme alone for no effect
BoNT-A LC inh2 – BoNT/A light chain protease inhibitors, primary screen, biochemical, flow cytometry, MLPCN library | inhibition, % at 10 µM | AID 588499, 2011 | hit rate 0.17% among 360,000 | multiplex microsphere protease substrate cleavage; also: plate controls were buffer without enzyme for full effect and enzyme alone for no effect
Autofluor counter – counter-screen for toxin protease inhibitors: compound fluorescence | compound autofluorescence counterscreen, microsphere flow cytometry; hits give high values | hit rate 3.1% among 360,000 | fluorescence intensity (no concentration beside the values); in the data active = fluorescence intensity above about 16000; inconclusive = no clear call, values can overlap the other calls
TcdB inh – TcdB glycohydrolase inhibitors, primary screen, biochemical, single point, plate reader; inhibition, % at 9.99 µM; Toxin B (Clostridioides difficile), P18177; hit rate 0.24% among 350,000; TcdB glycohydrolase enzymatic assay; in the data active = inhibition above about 10%
BoNT F protease – BoNT/F light chain protease inhibitors, primary screen, biochemical, flow cytometry, MLPCN library | hit rate 0.22% among 360,000 | inhibition, % at 10 µM | Botulinum neurotoxin type F light chain protease (Clostridium botulinum) | Multiplex microsphere protease cleavage assay; in the data active = inhibition above about 35%, passing the limit was not always enough; inconclusive = no clear call, values can overlap the other calls; also: plate controls were buffer without enzyme for full effect and enzyme alone for no effect
Active calls of the source: *; ? = inconclusive; / = no result shown; ! = a repeat was not active. Shown is part of a subset that was picked to be rich in hits. Rule as the data show it, unless noted: active = inhibition above about 30%; inconclusive = no clear call, values can overlap the other calls; inactive = below that.

SMILES | Anthrax LF prot | BoNT-A LC inh2 | Autofluor counter | TcdB inh | BoNT F protease
Clc1ccc(-c2csc(N/N=C/c3cccnc3)n2)c(Cl)c1 | -2 | 0 | 6647 | / | -8
CCCN1C[C@@H](C)[C@H](OC)CN(C)C(=O)c2cc(NS(=O)(=O)CC)ccc2OC[C@@H]1C | / | / | / | 0 | /
CCOC(=O)C1=C(CC)OC(N)=C(C#N)C1c1ccc(OC)c(C)c1OC (stereo unspecified) | -1 | -2 | 2513 | / | -12
O=C(CCn1nnc2ccccc2c1=O)NCC1CCC(C(=O)O)CC1 (stereo unspecified) | -3 | -3 | 24413* | / | -1
C=CCn1c(SCCOc2ccc(OC)cc2)nnc1C(CO)NC(=O)c1ccc(OC)cc1 (stereo unspecified) | -12 | 17 | 16235* | 1 | 24
C[C@H]1CCCCO[C@@H](CN(C)Cc2ccccc2)[C@@H](C)CN([C@@H](C)CO)C(=O)c2cc(NS(=O)(=O)c3cccs3)ccc2O1 | / | / | / | 1 | /
NC(=O)c1ccccc1NS(=O)(=O)c1ccccc1 | 3 | 2 | 8559 | / | 1
CC1CCN(C(=O)CCCOc2cc(=O)n(C)c3ccccc23)CC1 | 2 | ? | 20059* | / | -1
COc1ccccc1NC(=O)CSc1ncnc2c1oc1ccccc12 | -2 | 1 | 20328* | / | 0
Cc1ccc(C(=O)NC(C)c2ccccc2)o1 (stereo unspecified) | -5 | 2 | 22061* | / | 3
Cc1nnc(-c2cccc(Br)c2)c2cn(-c3ccccc3Cl)nc12 | -14 | 2 | 26146* | / | 14
CCOC(=O)c1ccc(NC(=O)N2CCN(S(C)(=O)=O)CC2)cc1 | -6 | -3 | 17414* | / | -6
O=C(CSc1ncccn1)n1c2c(c3ccccc31)CCCC2 | -9 | -8 | 18875* | 4 | -67
CSc1nnc(-c2cccs2)n1C | -1 | -1 | 4024 | 1 | -6
CC(=O)c1ccc(N2CCN(C(=O)c3ccc4c(=O)n(-c5ccccc5)c(=O)[nH]c4c3)CC2)cc1 | -1 | 2 | 22374* | / | 1
CCN1/C(=C/c2ccc3cc(C)cc(C)c3[n+]2CC)Sc2cc(C)ccc21 | -89 | 27 | 8167 | -19 | -97
O=c1cc(-c2ccccc2)[nH]c2[nH]n(-c3ccccc3)c(=O)c12 | 0 | -2 | 17478* | / | -3
NC(=O)C1(N2CCCCC2)CCN(Cc2ccc(Br)cc2)CC1 | -5 | ? | 4483 | -1 | ?
CCCCCn1c(CN2CCN(c3cccc(Cl)c3)CC2)nc2c1c(=O)n(C)c(=O)n2C | 0 | 0 | 8145 | / | 2
O=C(N1CCOCC1)C(F)(F)C(F)(F)C(F)(F)C(F)(F)C(=O)N1CCOCC1 | 0 | ? | 20612* | / | 0
C[C@H]1CN([C@@H](C)CO)C(=O)Cc2cc(NS(=O)(=O)c3ccc(F)cc3)ccc2O[C@@H]1CN(C)CC1CCCCC1 | / | / | / | -4 | /
O=C(NCc1ccc2c(c1)OCO2)c1ccccc1Cl | -6 | -1 | 6446 | 0 | -3
CCCNC(=O)C[C@@H]1CC[C@H]2[C@@H](COC[C@H](O)CN2C(=O)c2cccnc2)O1 | / | / | / | -1 | /
COc1ccc(S(=O)(=O)Nc2ccc3c(c2)C(=O)N([C@@H](C)CO)C[C@H](C)[C@@H](CN(C)C(=O)NC2CCCCC2)OCCCC[C@@H](C)O3)cc1 | / | / | / | 1 | /
CC(=O)Nc1ccc(S(=O)(=O)N2CCC(c3nc4ccc(C)cc4[nH]3)CC2)cc1 | -2 | -1 | 24362* | / | -4
SMILES | Anthrax LF prot | BoNT-A LC inh2 | Autofluor counter | TcdB inh | BoNT F protease
CCOC(=O)c1c(NC(=O)C(C)Sc2cccc[n+]2[O-])sc2c1CCN(Cc1ccccc1)C2 (stereo unspecified) | 8 | 45* | 8502 | / | 12
COc1cc(NC(=O)c2ccco2)c(C(=O)O)cc1OC | -3 | -2 | 23681* | / | -2
COC(=O)c1ccccc1NC(=O)c1noc2c1CCCC2 | -2 | 2 | 19950* | / | 1
COc1cccc(C2=NOC(C(=O)Nc3ccc(OC)c(OC)c3)C2)c1 (stereo unspecified) | 0 | 1 | 10066 | / | -2
Cc1cccc(NC(=O)C2CC(=O)OC23CCCCC3)c1 (stereo unspecified) | 1 | 0 | 4534 | / | 5
C[C@H](CO)N1C[C@H](C)[C@@H](CN(C)C(=O)NC2CCCCC2)OCCCC[C@H](C)Oc2ccc(NC(=O)Nc3ccc4c(c3)OCO4)cc2C1=O | / | / | / | 0 | /
C[C@@H]1CN([C@@H](C)CO)C(=O)c2cc(NC(=O)c3ccncc3)ccc2O[C@@H](C)CCCCO[C@H]1CN(C)C(=O)C1CCCCC1 | / | / | / | 1 | /
COc1ccc(Cl)cc1NC(=O)N1CCN(C2CCCCC2)CC1 | -2 | ? | 20816* | 0 | -3
C[C@H](CO)N1C[C@H](C)[C@H](CN(C)Cc2cccc(C(F)(F)F)c2)Oc2ncc(-c3ccc(F)cc3)cc2C1=O | / | / | / | 0 | /
Cc1cc(NS(=O)(=O)c2ccc(NC(=O)COc3ccccc3C(C)C)cc2)no1 | -13 | 0 | 4414 | -1 | -10
Cc1ccc(NC(=O)CC2SC3=NCCN3C2=O)cc1 (stereo unspecified) | 0 | 2 | 22351* | / | 0
CCn1cc(C(=O)c2cccs2)c2ccccc21 | -9 | -4 | 16945* | / | -4
Cc1cccc(-c2nnc(NC(=O)c3ccc(Cl)cc3)o2)c1 | -3 | -2 | 16877* | / | -9
Cc1[nH]c(=O)[nH]c(=O)c1NC(=O)c1cccs1 | -6 | 2 | 21903* | / | 2
O=C(C[C@@H]1CC[C@H](NC(=O)Nc2ccc3c(c2)OCO3)[C@@H](CO)O1)NCc1ccc(Cl)cc1 | / | / | / | 0 | /
C[C@@H]1CN([C@H](C)CO)S(=O)(=O)c2ccc(-c3cccc(C#N)c3)cc2O[C@@H]1CN(C)C(=O)c1cccnc1 | / | / | / | 0 | /
CCc1c(O)nc(SCc2ccccc2)n(C(C)CC)c1=O (stereo unspecified) | 0 | -1 | 21259* | 3 | -1
COc1cccc(N=c2oc3ccc(OC)cc3cc2-c2nc3ccccc3[nH]2)c1 | -1 | 0 | 3835 | / | 0
CCCC#Cc1ccc2c(c1)O[C@H](CN(C)C(=O)c1ccccc1)[C@H](C)CN([C@H](C)CO)S2(=O)=O | / | / | / | 0 | /
Cc1oc2c(c(C)cc3oc(=O)c(CC(=O)N[C@@H](C)C(=O)O)c(C)c32)c1C | 2 | 4 | 3536 | 0 | 26
CN(C)C(=O)C[C@@H]1CC[C@H]2[C@@H](COC[C@@H](O)CN2C(=O)C2CC2)O1 | / | / | / | 0 | /
COc1ccc(NC(=O)Nc2ccc3c(c2)C(=O)N([C@H](C)CO)C[C@@H](C)[C@@H](CN(C)S(=O)(=O)c2cn(C)cn2)O3)cc1 | / | / | / | 0 | /
O=C(Nc1nnc(SCC(=O)N2CCCCC2)s1)C1CCCCC1 | -2 | 1 | 3005 | / | 27

Source: PubChem (several laboratories)
